Records with an inconclusive call do not appear. A call without a number means that no potency is given here. Values without a mark were called inactive. Activity calls are given as the source filed them. Unless noted, calls come from the whole dose curve.
Tests used:
[1] = qHTS assay to identify small molecule agonists of the peroxisome proliferator-activated receptor delta (PPARd) signaling pathway - cell viability counter screen (AID 743211; active = well fitted curve in the direction sought with a large enough effect in the repeat runs; an effect the other way counts as inactive or inconclusive; note: nearly all actives have a fitted effect of over 55% in size)
In short: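 Viability was measured as CellTiter-Glo luminescence (30 min, room temperature) in the same wells as the beta-lactamase readout. GeneBLAzer PPARd UAS-bla HEK293H cells received compound after 5 h plating and were incubated 17 h at 37 C.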

[2] = target: Peroxisome proliferator-activated receptor delta (Homo sapiens) (UniProt Q03181); assay: qHTS assay to identify small molecule agonists of the peroxisome proliferator-activated receptor delta (PPARd) signaling pathway (AID 743212)
Chain of Peroxisome proliferator-activated receptor delta (Homo sapiens) (Q03181 whole entry, looked up): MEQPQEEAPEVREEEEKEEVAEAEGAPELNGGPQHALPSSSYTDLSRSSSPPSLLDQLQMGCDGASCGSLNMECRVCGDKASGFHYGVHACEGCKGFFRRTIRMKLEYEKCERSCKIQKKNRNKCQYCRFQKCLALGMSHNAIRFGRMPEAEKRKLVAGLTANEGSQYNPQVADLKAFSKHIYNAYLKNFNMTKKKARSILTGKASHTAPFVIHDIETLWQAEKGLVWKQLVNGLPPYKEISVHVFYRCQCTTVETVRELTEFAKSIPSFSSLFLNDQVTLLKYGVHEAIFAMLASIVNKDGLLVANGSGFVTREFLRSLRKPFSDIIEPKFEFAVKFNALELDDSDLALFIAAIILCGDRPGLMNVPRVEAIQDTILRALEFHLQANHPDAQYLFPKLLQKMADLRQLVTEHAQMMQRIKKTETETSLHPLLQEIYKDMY
In short: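 A PPARd-bla HEK293H line with beta-lactamase under an Upstream Activator Sequence is treated with compounds at 37 C. Substrate loading for 2 h at room temperature precedes the fluorescence measurement.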

[3] = qHTS assay to identify small molecule antagonists of the peroxisome proliferator-activated receptor delta (PPARd) signaling pathway - cell viability counter screen (AID 743213; active = well fitted curve in the direction sought with a large enough effect in the repeat runs; an effect the other way counts as inactive or inconclusive; note: nearly all actives have a fitted effect of over 50% in size)
In short: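 Luminescence from CellTiter-Glo, added after the bla read and incubated 30 min at room temperature, gives viability of HEK293H PPARd-bla cells exposed to compounds for 17 h at 37 C with 300 nM L165041.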

[4] = target: Peroxisome proliferator-activated receptor delta (Homo sapiens) (UniProt Q03181); assay: qHTS assay to identify small molecule antagonists of the peroxisome proliferator-activated receptor delta (PPARd) signaling pathway (AID 743215; active = well fitted inhibition curve with a large enough effect in the signal ratio in the repeat runs, not every such curve was filed as active; the % refers to the signal ratio;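 note: cells stimulated with agonist L165041 at 300 nM final during compound exposure; series mostly up to about 62 µM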)
In short: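 PPARd-bla HEK293H cells (UAS-bla reporter) preincubated 5 h, then given compound plus 300 nM final L165041 agonist for 17 h at 37 C. Beta-lactamase activity read by LiveBLAzer B/G FRET substrate fluorescence after 2 h at room temperature.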

[5] = qHTS assay to identify small molecule agonists of the farnesoid-X-receptor (FXR) signaling pathway - cell viability counter screen (AID 743218; active = well fitted curve in the direction sought with a large enough effect in the repeat runs; an effect the other way counts as inactive or inconclusive; note: nearly all actives have a fitted effect of over 45% in size)
In short: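 FXR-UAS-bla HEK 293T cells exposed to compounds for 16 h at 37C. Cytotoxicity read in the same wells by CellTiter-Glo luminescence after 30 min at room temperature, following the beta-lactamase FRET read.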

[6] = qHTS assay to identify small molecule antagonists of the farnesoid-X-receptor (FXR) signaling pathway - cell viability counter screen (AID 743221; active = well fitted cell-killing curve with a large enough effect in the repeat runs, not every such curve was filed as active; note: nearly all actives have a fitted effect of over 50% in size)
In short: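 Cytotoxicity counter screen run in the FXR-bla reporter wells: HEK 293T cells exposed to compound with 50 uM (final) chenodeoxycholic acid for 16 h, 37 C, then viability measured by CellTiter-Glo luminescence after 30 min, room temperature.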

[7] = target: Vitamin D3 receptor (Homo sapiens) (UniProt P11473); assay: qHTS assay to identify small molecule agonists of the vitamin D receptor (VDR) signaling pathway (AID 743222)
Chain of Vitamin D3 receptor (Homo sapiens) (P11473 whole entry, looked up): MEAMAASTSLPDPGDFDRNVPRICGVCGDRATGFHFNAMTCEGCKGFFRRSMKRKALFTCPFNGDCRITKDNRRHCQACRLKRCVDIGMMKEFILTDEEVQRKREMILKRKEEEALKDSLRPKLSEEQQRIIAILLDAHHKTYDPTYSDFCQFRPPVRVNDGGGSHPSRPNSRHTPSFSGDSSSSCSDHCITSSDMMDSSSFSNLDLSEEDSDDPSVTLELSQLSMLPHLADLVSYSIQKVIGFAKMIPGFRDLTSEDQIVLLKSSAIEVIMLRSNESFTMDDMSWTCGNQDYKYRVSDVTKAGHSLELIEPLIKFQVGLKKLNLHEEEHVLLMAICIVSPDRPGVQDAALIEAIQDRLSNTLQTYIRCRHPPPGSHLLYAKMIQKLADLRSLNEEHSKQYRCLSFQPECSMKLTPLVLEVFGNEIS
In short: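 VDR-bla cells plated 4 h at 37 C, then exposed to compounds for 16 h at 37 C. Beta-lactamase reporter activity measured by fluorescence after 2 h room-temperature loading with LiveBLAzer B/G FRET substrate.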

[8] = target: Vitamin D3 receptor (Homo sapiens) (UniProt P11473); assay: qHTS assay to identify small molecule antagonists of the vitamin D receptor (VDR) signaling pathway (AID 743223; active = well fitted inhibition curve with a large enough effect in the signal ratio in the repeat runs, not every such curve was filed as active; the % refers to the signal ratio)
In short: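 Antagonist mode: compound added to VDR-bla cells alongside agonist 1alpha,25-dihydroxyvitamin D3 (3 nM final), incubation 16 h at 37C. Read-out is LiveBLAzer FRET fluorescence, 2 h at room temperature.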

[9] = qHTS assay to identify small molecule antagonists of the vitamin D receptor (VDR) signaling pathway - cell viability counter screen (AID 743225; active = well fitted curve in the direction sought with a large enough effect in the repeat runs; an effect the other way counts as inactive or inconclusive; note: nearly all actives have a fitted effect of over 50% in size)
In short: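 Cytotoxicity counter screen read by CellTiter-Glo luminescence (30 min, room temperature) in the same wells as the VDR-bla antagonist readout. HEK 293T VDR-UAS-bla cells had 16 h at 37C with compound and 3 nM (final) 1-alpha,25-dihydroxyvitamin D3, then 2 h with FRET substrate.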

[10] = qHTS assay to identify small molecule agonists of the NFkB signaling pathway (AID 1159509; active = well fitted curve in the direction sought with a large enough effect in the signal ratio in the repeat runs, not every such curve was filed as active; the % refers to the signal ratio; note: series mostly up to about 61 µM)
In short: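 ME-180 NFkB-bla, 2,000 cells/well, overnight plating; cpd pinned in DMSO, 5 h 37 C; B/G FRET substrate 1.5 h RT; ex 405, em 460/530 nm.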

[11] = qHTS assay to identify small molecule agonists of the NFkB signaling pathway - cell viability counter screen (AID 1159515); note: series mostly up to about 61 µM; nearly all actives have a fitted effect of over 55% in size
In short: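 NFkB-bla ME-180 cells, 2,000/well, plated overnight at 37 C; compound added for 5 hr at 37 C. Viability read in the same wells as the bla reporter, by CellTiter-Glo luminescence after 30 min at room temperature.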

[12] = qHTS assay to identify small molecule agonists of the endoplasmic reticulum stress response signaling pathway (AID 1159516; active = well fitted activation curve with a large enough effect in the signal ratio in the repeat runs, not every such curve was filed as active; the % refers to the signal ratio)
In short: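 CellSensor ESRE-bla HeLa cells, 1,500 per well, plated overnight, then exposed to compounds for 5 hr at 37 C. Beta-lactamase reporter read with LiveBLAzer B/G FRET substrate after 2 hr at room temperature, 405 nm excitation, 460 and 530 nm emission.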

[13] = qHTS assay to identify small molecule agonists of the endoplasmic reticulum stress response signaling pathway - cell viability counter screen (AID 1159517);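 note: HeLa cells carrying an ER stress response element beta-lactamase reporter; series mostly up to about 61 µM; nearly all actives have a fitted effect of over 50% in size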
In short: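 CellTiter-Glo was added to wells already read for beta-lactamase FRET, and luminescence was recorded 30 min later. Cells: ESRE-bla HeLa, 1,500 per well, compound exposure 5 hr at 37 C.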

[14] = target: Nuclear receptor ROR-gamma (Homo sapiens) (UniProt P51449); assay: qHTS assay to identify small molecule antagonists of the retinoid-related orphan receptor gamma (ROR-gamma) signaling pathway (AID 1159521; active = well fitted curve in the direction sought with a large enough effect in the repeat runs; an effect the other way counts as inactive or inconclusive; note: nearly all actives have a fitted effect of over 50% in size; note: potency is the fitted concentration of half-maximal effect)
In short: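 Antagonist read-out: drop in luminescence (ONE-Glo) from an RORE-LUC reporter in CHO cells with doxycycline-inducible ROR-gamma; 2 hr compound pretreatment, 1 uM doxycycline, 16 hr incubation at 37 C.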

[15] = qHTS assay to identify small molecule agonists of the AP-1 signaling pathway - cell viability counter screen (AID 1159525); note: nearly all actives have a fitted effect of over 55% in size; note: potency is the fitted concentration of half-maximal effect
In short: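 ME-180 AP-1-bla, 2500 cells/well, Opti-MEM + 0.5% dialyzed FBS; overnight 37 °C; cpd 15-pt titration, 5 h 37 °C; CellTiter-Glo 30 min RT; luminescence read; normalised to TOAB and DMSO controls.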

[16] = qHTS assay to identify small molecule agonists of the AP-1 signaling pathway (AID 1159526)
[17] = qHTS assay to identify small molecule agonists of the vitamin D receptor (VDR) signaling pathway - cell viability counter screen (AID 743224; active = well fitted curve in the direction sought with a large enough effect in the repeat runs; an effect the other way counts as inactive or inconclusive)
In short: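 VDR-bla cells, 4 h after plating, exposed to compounds for 16 h at 37C; viability then read in the same wells as CellTiter-Glo luminescence after 30 min at room temperature, following the bla FRET read.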

[18] = target: Bile acid receptor (Homo sapiens) (UniProt Q96RI1); assay: qHTS assay to identify small molecule antagonists of the farnesoid-X-receptor (FXR) signaling pathway (AID 743217; active = well fitted inhibition curve with a large enough effect in the signal ratio in the repeat runs, not every such curve was filed as active; the % refers to the signal ratio)
Chain of Bile acid receptor (Homo sapiens) (Q96RI1 whole entry, looked up): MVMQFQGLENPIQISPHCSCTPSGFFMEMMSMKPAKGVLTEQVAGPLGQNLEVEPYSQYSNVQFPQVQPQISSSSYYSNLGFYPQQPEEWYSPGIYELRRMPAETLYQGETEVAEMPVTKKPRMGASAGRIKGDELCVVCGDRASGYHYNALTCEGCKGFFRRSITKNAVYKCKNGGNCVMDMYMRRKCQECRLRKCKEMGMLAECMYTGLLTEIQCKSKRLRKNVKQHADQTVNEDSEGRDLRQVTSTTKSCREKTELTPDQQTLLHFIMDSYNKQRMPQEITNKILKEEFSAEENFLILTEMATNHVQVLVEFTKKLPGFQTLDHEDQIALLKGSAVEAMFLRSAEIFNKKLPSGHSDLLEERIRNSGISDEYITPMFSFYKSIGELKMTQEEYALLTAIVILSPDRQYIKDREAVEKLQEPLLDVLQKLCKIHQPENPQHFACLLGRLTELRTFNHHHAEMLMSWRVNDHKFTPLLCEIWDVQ
In short: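 FXR-UAS-bla HEK 293T cells (beta-lactamase reporter) given compound plus chenodeoxycholic acid (50 uM final), 16 h at 37C. LiveBLAzer B/G FRET substrate added for 2 h at room temperature; fluorescence read.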

[19] = target: Bile acid receptor (Homo sapiens) (UniProt Q96RI1); assay: qHTS assay to identify small molecule agonists of the farnesoid-X-receptor (FXR) signaling pathway (AID 743220; active = well fitted activation curve with a large enough effect in the signal ratio in the repeat runs, not every such curve was filed as active; the % refers to the signal ratio)
In short: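 Beta-lactamase reporter under UAS control in GeneBLAzer FXR HEK 293T cells (5000/well) measured with LiveBLAzer FRET substrate after 2 h at room temperature. Compound exposure lasted 16 h at 37C.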

[20] = qHTS assay to identify small molecule antagonists of the retinoid-related orphan receptor gamma (ROR-gamma) signaling pathway - cell viability counter screen (AID 1159520; active = well fitted curve in the direction sought with a large enough effect in the repeat runs; an effect the other way counts as inactive or inconclusive; note: nearly all actives have a fitted effect of over 50% in size; note: potency is the fitted concentration of half-maximal effect)
In short: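 Tet-on ROR gamma CHO cells (1,000/well) were plated 4 hr, given compounds in DMSO for 2 hr at 37 C, then induced with 1 uM final doxycycline for 16 hr. Viability was read as ATP by CellTiter-Glo luminescence after 30 min.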

| SMILES | Potency [1] | outcome [2] | outcome [3] | outcome [4] | Potency [5] | outcome [6] | outcome [7] | outcome [8] | outcome [9] | outcome [10] | outcome [11] | outcome [12] | Potency [13] | Potency [14] | Potency [15] | outcome [16] | Potency [17] | Potency [18] | outcome [19] | Potency [20] |
| --- | --- | --- | --- | --- | --- | --- | --- | --- | --- | --- | --- | --- | --- | --- | --- | --- | --- | --- | --- | --- |
| CCC1(c2ccccc2)C(=O)N=C(O)NC1=O (configuration not stated) | inactive | inactive | inactive | inactive | inactive | inactive | inactive | inactive | inactive | inactive | inactive | inactive | inactive | inactive | inactive | inactive |  |  |  |  |
| COc1cc(OC)nc(NC(=O)NS(=O)(=O)c2ncccc2C(=O)N(C)C)n1 | inactive | inactive | inactive | inactive | inactive | inactive | inactive | inactive | inactive | inactive | inactive | inactive | inactive | inactive | inactive | inactive | inactive |  |  |  |
| CC(=O)[C@H]1CC[C@H]2[C@@H]3CC[C@H]4C[C@H](O)CC[C@]4(C)[C@H]3C(=O)C[C@]12C |  | inactive | inactive | inactive |  | inactive | inactive |  |  | inactive | inactive | inactive | inactive |  | inactive | inactive | inactive | inactive | inactive |  |
| CC(C)CC#N | inactive | inactive |  | inactive | inactive | inactive | inactive | inactive |  | inactive | inactive | inactive | inactive | inactive | inactive | inactive | inactive | inactive | inactive |  |
| CC(C)CP(=S)(S)CC(C)C | inactive |  |  |  |  | inactive |  |  |  | inactive | inactive | inactive | inactive | 24.3 µM (active) | inactive |  |  | inactive |  |  |
| O=NN1CCN(N=O)CC1 | inactive |  | inactive |  | inactive | inactive | inactive | inactive | inactive | inactive | inactive |  | inactive | inactive | inactive | inactive | inactive | inactive | inactive | inactive |
| N#CC(CCc1ccc(Cl)cc1)(Cn1cncn1)c1ccccc1 (configuration not stated) |  | inactive |  | inactive | inactive | inactive | inactive | inactive |  | inactive | inactive |  | inactive | 27.3 µM (active) | 54.9 µM (active) |  |  | inactive | inactive | 54.5 µM (active) |
| Cc1cc(C)nc(Nc2ccccc2)n1 | inactive | inactive |  | inactive | inactive | inactive | inactive | inactive |  | inactive | inactive |  | inactive |  | inactive | inactive | inactive |  |  | inactive |
| CC(COc1ccc(Oc2ccccc2)cc1)Oc1ccccn1 (configuration not stated) | inactive | inactive |  | inactive |  | inactive | inactive | inactive |  | inactive | inactive |  | inactive | inactive | inactive | inactive | inactive | inactive | inactive |  |
| c1coc(-c2nc3ccccc3[nH]2)c1 |  | inactive | inactive | inactive | inactive | inactive | inactive | inactive |  | inactive | inactive |  | inactive |  | inactive | inactive | inactive |  |  | inactive |

— PubChem BioAssay (Tox21)
